Test results taken from PubChem BioAssay AID1053205 (Broad Institute, 2014).
Results with a measured potency or affinity are listed apart. Results filed as inconclusive are left out. Unmarked numbers belong to inactive results.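 How the source made its calls: active means compounds lowering the FRET ratio whose fitted half-maximal concentration is at most twice their top tested dose; inconclusive means flat partial drop between 30 and 70 percent, or bad fit; inactive means the rest.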

target: Voltage-dependent L-type calcium channel subunit alpha-1D (Homo sapiens) (UniProt Q01668); experiment: inhibitors of CaV1.3 ICDI-IQ binding, dose response, cell-based, HEK293, YFP-IQ/CFP-ICDI FRET, cherry-picks (AID 1053205); details: HEK293 YFP-IQ/CFP-ICDI FRET ratio, 10 min; series mostly up to 35 µM; FRET change, negative = inhibition: at the top concentration;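 further: 0% = median of neutral control wells and -100% = median of positive control wells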
Sequence (Q01668 whole entry, looked up): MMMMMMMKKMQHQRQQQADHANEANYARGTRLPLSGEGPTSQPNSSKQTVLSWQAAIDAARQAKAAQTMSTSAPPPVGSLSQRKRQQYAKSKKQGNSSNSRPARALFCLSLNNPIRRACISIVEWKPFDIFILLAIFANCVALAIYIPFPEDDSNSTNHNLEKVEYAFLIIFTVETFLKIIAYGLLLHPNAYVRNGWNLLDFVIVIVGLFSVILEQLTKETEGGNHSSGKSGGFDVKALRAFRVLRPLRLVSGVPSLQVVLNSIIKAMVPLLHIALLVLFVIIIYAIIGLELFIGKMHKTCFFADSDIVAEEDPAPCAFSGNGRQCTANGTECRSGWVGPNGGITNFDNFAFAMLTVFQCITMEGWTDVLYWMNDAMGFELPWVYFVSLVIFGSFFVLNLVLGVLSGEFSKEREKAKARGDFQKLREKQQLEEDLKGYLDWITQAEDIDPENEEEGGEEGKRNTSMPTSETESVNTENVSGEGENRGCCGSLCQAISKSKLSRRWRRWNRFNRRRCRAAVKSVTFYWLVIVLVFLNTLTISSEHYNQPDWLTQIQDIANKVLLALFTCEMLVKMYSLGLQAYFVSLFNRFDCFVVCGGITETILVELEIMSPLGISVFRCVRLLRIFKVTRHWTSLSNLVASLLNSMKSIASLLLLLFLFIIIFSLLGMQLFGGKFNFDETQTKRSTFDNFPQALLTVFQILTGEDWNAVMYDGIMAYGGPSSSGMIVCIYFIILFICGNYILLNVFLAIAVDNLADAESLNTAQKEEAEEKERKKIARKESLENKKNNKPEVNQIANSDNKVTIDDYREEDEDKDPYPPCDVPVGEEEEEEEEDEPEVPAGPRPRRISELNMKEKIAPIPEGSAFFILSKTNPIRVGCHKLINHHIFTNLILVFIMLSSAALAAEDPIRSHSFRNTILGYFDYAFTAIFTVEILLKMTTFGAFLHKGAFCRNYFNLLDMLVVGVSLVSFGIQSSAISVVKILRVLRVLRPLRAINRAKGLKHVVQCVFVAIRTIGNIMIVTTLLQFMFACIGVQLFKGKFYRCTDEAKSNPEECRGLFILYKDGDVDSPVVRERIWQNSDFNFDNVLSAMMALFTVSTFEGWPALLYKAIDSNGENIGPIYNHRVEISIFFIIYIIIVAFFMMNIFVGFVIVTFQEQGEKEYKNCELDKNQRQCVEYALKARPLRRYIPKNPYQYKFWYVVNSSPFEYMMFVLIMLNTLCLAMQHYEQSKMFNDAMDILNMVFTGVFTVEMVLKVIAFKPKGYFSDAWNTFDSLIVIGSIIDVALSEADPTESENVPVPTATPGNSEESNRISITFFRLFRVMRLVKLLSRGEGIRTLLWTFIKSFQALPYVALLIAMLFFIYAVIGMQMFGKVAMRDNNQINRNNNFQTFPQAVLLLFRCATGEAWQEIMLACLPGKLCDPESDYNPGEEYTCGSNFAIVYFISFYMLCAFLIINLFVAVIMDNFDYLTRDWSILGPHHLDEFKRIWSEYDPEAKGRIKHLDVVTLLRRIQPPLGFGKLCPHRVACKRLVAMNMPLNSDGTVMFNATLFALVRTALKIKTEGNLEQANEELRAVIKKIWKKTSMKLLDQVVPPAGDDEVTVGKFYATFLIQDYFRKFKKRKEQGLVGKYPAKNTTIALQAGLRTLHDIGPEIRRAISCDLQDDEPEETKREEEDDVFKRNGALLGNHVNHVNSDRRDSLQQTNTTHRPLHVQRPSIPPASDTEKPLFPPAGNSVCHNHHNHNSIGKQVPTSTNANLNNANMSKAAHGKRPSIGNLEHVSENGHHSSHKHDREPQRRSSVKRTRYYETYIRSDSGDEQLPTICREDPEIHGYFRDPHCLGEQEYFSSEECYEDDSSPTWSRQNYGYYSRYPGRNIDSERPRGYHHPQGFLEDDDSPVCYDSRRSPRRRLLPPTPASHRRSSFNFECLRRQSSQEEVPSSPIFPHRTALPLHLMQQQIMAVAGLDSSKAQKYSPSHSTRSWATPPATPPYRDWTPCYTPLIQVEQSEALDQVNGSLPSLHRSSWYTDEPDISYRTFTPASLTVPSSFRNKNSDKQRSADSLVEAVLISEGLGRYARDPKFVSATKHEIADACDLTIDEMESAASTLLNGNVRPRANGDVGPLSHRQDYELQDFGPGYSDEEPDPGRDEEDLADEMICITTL

Row | Structure (SMILES) | FRET change, negative = inhibition
1 | Cc1cccc2sc(NNC(=O)c3ccc(S(=O)(=O)N4CCCC(C)C4)cc3)nc12 (stereo unspecified) | -1.05%
2 | COc1ccccc1OCc1ccc(C(=O)N(C)c2ccccc2)o1 | 4.94% [at 16 µM]
3 | Cc1c(Nc2c3ccccc3nc3ccccc23)c(=O)n(-c2ccccc2)n1C | 8.67%
4 | Cc1ccc2c(c1)N(C(=O)CCC(=O)NCCCN1CCOCC1)CC(C)O2 (stereo unspecified) | 26%
5 | CN(C)C(=O)CSc1nc2ccc(C(=O)c3ccccc3)cc2[nH]1 | -11.8%
6 | CC1CC(C)CN(CCCNC(=O)CCC(=O)N2CC(C)Oc3ccccc32)C1 (stereo unspecified) | 4.52%
7 | CC1CCCCC1NC(=O)CN1C(=O)c2cccc(N)c2C1=O (stereo unspecified) | 321%
8 | CC(C)(C)[C@H]1CCC(=O)N([C@H](CSc2ccccc2)Cc2ccccc2)CC1 | -35.3%
9 | COCCCOc1cc(NCc2ccccc2)c2ncn(C(C)C)c2c1 | 9.32%
10 | COc1cc(/C=C(\C#N)C(=O)NC(C)C)cc(Cl)c1O | -16.2%
11 | CCOc1ccc(NC(=O)CN(C)C(=O)CCCNC(=O)c2ccc(Cl)cc2)cc1OCC | 6.84%
12 | COc1ccc(CCNC(=O)c2cc(S(=O)(=O)N3CCCCC3)c[nH]2)cc1OC | 118%
13 | COCc1cc(C)nc(SCC(=O)Oc2ccc(Cl)cc2)c1C#N | 0.592%
14 | COc1ccc(C(=O)Oc2cc(N)n(S(=O)(=O)c3ccccc3)n2)cc1 | 0.324%
15 | COc1ccc(NC(=O)C2CCC(CNS(=O)(=O)c3cccs3)CC2)cc1 (stereo unspecified) | 21.3%
16 | O=C(/C=C/c1ccccc1)C1=C(O)C(=O)N(CCO)C1c1ccc2c(c1)OCO2 (stereo unspecified) | -0.266%
17 | O=c1[nH]c(Nc2ccccc2Cl)cc2ccccc12 | -0.01%
18 | CCOc1ccc2nc(NCCCNC(=O)c3cc(OC)c(OC)c(OC)c3)c(C#N)cc2c1 | 449%

Row | Structure (SMILES) | FRET change, negative = inhibition
19 | Cc1cccn2c(=O)c3cc(C#N)c(=NC(=O)c4cccs4)n(CC(C)C)c3nc12 | 58.8%
20 | COc1ccc(CCN=C(N)NS(=O)(=O)c2ccc(F)cc2)cc1 | 13.4%
21 | COc1ccc(Cn2nnnc2C(CC(C)C)N2CCC(C(N)=O)CC2)cc1 (stereo unspecified) | -0.453%
22 | CSc1ccc(Cn2c(C)c(C(=O)NCc3cccc(Cl)c3)sc2=O)cc1 | -8.54%
23 | Cc1nc2ccc(S(=O)(=O)Nc3ccc(-c4nc5cccnc5s4)cc3)cc2s1 | -13.8%
24 | O=C(O)c1cccc(Nc2nc(-c3cc4ccccc4oc3=O)cs2)c1 | 192%
25 | Cc1noc(C)c1-c1ccc(C(=O)NCCc2ccccc2)c2occc12 | 16.9%
26 | O=C(NCc1cc(C(F)(F)F)ccc1Cl)c1cccc2c1C(=O)c1ccc(Cl)cc1S2(=O)=O | 11.7%
27 | COc1cc(C2C3=C(CC(C)(C)CC3=O)N(C)C3=C2C(=O)CC(C)(C)C3)cc(Br)c1O | -4.72%
28 | CCC(Sc1nc(N)c(NC(=O)c2ccc(OC)cc2)c(=O)[nH]1)C(=O)O (stereo unspecified) | -18.7%
29 | CC1(C)CC(=O)C2=C(C1)OC(N)=C(C#N)[C@@H]2c1ccccc1[N+](=O)[O-] | 5.07% [at 16 µM]
30 | Clc1ccccc1C1=CC(c2ccco2)n2ncnc2N1 (stereo unspecified) | 193% [at 16 µM]
31 | CC(C)(C)c1csc(N/N=C/c2ccc(O)cc2)n1 | -17.3%
32 | CN1c2ccc(Cl)cc2C(=O)NC1C1CC=CCC1 (stereo unspecified) | 17%
33 | CC(C)CCn1c(CN2CC(C)OC(C)C2)nc2c1c(=O)n(C)c(=O)n2C (stereo unspecified) | -16.3%
34 | COc1cc2sc3cc(NCC[C@@H]4CCCN4C)ccc3c(=O)c2cc1OC | 54% [at 16 µM]
35 | Nc1cccc2c1C(=O)N(c1ccccc1)C2=O | 468%
36 | O=c1oc2cc(O)ccc2cc1-c1nc2ccccc2o1 | 385%
